Reference: PubChem BioAssay (NCATS)
Results filed as inconclusive are left out. Calls of active or inactive are those of the source. Unless noted, the call rests on the fitted dose curve; in most records, active means well fitted curve in the direction sought with a large enough effect; inconclusive means small, poorly fitted or top-dose-only effect, or another doubt; inactive means no such curve, though single readings can be large; an effect the other way counts as inactive or inconclusive.

Key:
[1] = target: Cytochrome P450 1A2 (Homo sapiens) (UniProt P05177); experiment: p450-cyp1a2 (AID 410; calls by dose curve; further: potency means the concentration at half of the fitted maximal effect)
Chain of Cytochrome P450 1A2 (Homo sapiens) (P05177 whole entry, looked up): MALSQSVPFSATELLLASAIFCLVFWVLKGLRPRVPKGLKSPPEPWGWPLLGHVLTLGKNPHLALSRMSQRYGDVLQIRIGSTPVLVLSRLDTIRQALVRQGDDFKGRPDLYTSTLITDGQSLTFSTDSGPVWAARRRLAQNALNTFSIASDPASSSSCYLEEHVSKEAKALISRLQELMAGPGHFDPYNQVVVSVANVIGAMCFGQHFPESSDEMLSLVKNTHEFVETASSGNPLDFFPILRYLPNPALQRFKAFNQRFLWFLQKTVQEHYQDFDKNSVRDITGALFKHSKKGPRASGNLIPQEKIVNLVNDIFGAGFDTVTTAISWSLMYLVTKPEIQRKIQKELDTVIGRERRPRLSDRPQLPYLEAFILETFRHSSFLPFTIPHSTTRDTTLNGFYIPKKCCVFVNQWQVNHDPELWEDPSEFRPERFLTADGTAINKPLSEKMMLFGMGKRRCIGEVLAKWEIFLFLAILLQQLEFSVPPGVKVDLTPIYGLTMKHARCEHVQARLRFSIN
In short: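 20nM CYP1A2, 100uM Luciferin-ME (=Km), 100mM KPO4; cpd 10 min RT; +NADPH regen, 60 min RT; stop/detect 20 min; luminescence. Normalized to furafylline 57 uM = full inhibition.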

[2] = target: Mitogen-activated protein kinase 10 (Mus musculus) (UniProt Q61831); experiment: JNK3 AlphaScreen Assay (AID 530; active means well fitted curve in either direction with a large enough effect, not every such curve was filed as active;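 further: kinase came from lysate of stimulated human HepG2 cells; signal reports phosphorylation of biotinylated GST-cJun 1-79 at Ser73 with 10 µM ATP; series mostly up to about 57 µM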)
In short: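 Biotinylated GST-cJun(1-79) served as substrate for JNK3 in HepG2 lysates stimulated with IL-1beta and TNF-alpha. ATP was 10 uM final, pH 7.6. Ser73 phosphorylation was quantified by AlphaScreen (680 nm excitation).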

[3] = target: 3',5'-cyclic-AMP phosphodiesterase 4B (Homo sapiens) (UniProt Q07343); experiment: qHTS Assay for Inhibitors of PDE-IV (AID 607; active means well fitted activation curve with a large enough effect in the main read-out, with a control signal flat, not every such curve was filed as active)
Chain of 3',5'-cyclic-AMP phosphodiesterase 4B (Homo sapiens) (Q07343 whole entry, looked up): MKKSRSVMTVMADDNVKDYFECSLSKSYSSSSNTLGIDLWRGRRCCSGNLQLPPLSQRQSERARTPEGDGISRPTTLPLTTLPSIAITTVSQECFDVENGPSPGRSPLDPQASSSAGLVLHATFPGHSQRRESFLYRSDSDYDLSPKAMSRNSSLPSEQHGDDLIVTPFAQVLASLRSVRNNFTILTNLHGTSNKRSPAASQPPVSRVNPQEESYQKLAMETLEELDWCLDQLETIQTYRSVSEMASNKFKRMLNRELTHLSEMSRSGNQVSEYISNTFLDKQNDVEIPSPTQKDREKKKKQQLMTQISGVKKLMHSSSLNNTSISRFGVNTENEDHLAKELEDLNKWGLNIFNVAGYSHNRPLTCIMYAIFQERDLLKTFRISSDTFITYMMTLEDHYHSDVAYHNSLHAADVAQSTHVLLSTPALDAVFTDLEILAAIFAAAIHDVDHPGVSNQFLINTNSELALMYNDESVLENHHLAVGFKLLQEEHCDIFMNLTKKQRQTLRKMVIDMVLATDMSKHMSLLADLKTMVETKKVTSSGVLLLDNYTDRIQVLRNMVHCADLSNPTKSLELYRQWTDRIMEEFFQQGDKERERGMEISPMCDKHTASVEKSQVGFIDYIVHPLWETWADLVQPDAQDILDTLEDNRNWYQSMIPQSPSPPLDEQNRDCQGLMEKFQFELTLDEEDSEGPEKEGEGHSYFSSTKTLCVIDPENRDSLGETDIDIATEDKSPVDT
In short: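 Live HEK293 cells with a modified cyclic nucleotide-gated (CNG) channel report intracellular cAMP via membrane-potential dye fluorescence (ex 535/em 590 nm). Endogenous PDE-IV was targeted. Compounds were tested at up to 22.9 uM final; RO 20-1724 100 uM served as control.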

[4] = target: Cytochrome P450 2C9 (Homo sapiens) (UniProt P11712); experiment: qHTS Assay for Inhibitors and Substrates of Cytochrome P450 2C9 (AID 883); further: nearly all actives have a fitted effect of over 60% in size; further: potency means the concentration at half of the fitted maximal effect
Chain of Cytochrome P450 2C9 (Homo sapiens) (P11712 whole entry, looked up): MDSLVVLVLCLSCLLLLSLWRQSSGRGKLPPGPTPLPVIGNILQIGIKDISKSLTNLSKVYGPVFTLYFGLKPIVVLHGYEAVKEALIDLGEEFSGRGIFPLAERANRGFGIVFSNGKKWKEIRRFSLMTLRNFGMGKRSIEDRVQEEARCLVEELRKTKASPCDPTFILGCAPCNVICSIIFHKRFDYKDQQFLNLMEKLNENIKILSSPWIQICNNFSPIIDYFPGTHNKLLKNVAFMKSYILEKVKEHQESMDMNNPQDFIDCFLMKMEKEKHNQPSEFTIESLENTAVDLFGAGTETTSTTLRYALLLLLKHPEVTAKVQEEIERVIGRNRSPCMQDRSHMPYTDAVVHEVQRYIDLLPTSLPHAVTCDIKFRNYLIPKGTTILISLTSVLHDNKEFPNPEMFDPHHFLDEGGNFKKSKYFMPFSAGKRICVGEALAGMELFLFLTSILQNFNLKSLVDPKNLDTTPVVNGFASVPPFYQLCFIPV
In short: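 Human CYP2C9 (10nM) hydroxylated Luciferin-H (100uM, at its KM) to luciferin in 25mM KPO4. Compound was preincubated 10 min at 37C, then NADPH regeneration started a 60 min reaction at 37C. Luminescence was read after detection reagent, normalized to 57uM sulphaphenazole.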

[5] = target: Cytochrome P450 3A4 (Homo sapiens) (UniProt P08684); experiment: qHTS Assay for Inhibitors and Substrates of Cytochrome P450 3A4 (AID 884); further: potency means the concentration at half of the fitted maximal effect; nearly all actives have a fitted effect of over 50% in size
Chain of Cytochrome P450 3A4 (Homo sapiens) (P08684 whole entry, looked up): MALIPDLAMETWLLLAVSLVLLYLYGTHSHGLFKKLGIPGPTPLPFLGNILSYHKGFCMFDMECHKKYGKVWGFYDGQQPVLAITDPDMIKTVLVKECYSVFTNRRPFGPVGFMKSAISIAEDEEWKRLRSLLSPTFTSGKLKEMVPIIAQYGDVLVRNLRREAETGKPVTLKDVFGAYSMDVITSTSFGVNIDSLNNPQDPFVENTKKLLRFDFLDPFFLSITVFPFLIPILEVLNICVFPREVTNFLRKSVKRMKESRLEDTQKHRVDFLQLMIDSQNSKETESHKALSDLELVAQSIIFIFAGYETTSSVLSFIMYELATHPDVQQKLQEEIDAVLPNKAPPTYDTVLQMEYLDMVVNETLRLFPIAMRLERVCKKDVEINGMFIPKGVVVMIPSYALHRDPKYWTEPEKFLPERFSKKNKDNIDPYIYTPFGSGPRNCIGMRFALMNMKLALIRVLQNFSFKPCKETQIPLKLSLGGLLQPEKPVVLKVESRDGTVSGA
In short: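 Luminescent readout of luciferin produced by CYP3A4 (20 nM) dealkylation of Luciferin-PPXE, 25 uM (its KM). NADPH-driven reaction ran 60 min at RT after 10 min compound preincubation; data scaled to 57 uM ketoconazole as 100% inhibition.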

[6] = target: Cytochrome P450 3A4 (Homo sapiens) (UniProt P08684); experiment: qHTS Assay for Activators of Cytochrome P450 3A4 (AID 885); further: nearly all actives have a fitted effect of over 65% in size
In short: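 Using 20nM recombinant human CYP3A4 in potassium phosphate (200mM), substrate Luciferin-PPXE at 25uM, luminescent luciferin detection followed a 60-min RT NADPH reaction; data scaled to 57 uM ketoconazole.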

[7] = target: Cytochrome P450 2C19 (Homo sapiens) (UniProt P33261); experiment: qHTS Assay for Inhibitors and Substrates of Cytochrome P450 2C19 (AID 899); further: nearly all actives have a fitted effect of over 60% in size; further: potency means the concentration at half of the fitted maximal effect
Chain of Cytochrome P450 2C19 (Homo sapiens) (P33261 whole entry, looked up): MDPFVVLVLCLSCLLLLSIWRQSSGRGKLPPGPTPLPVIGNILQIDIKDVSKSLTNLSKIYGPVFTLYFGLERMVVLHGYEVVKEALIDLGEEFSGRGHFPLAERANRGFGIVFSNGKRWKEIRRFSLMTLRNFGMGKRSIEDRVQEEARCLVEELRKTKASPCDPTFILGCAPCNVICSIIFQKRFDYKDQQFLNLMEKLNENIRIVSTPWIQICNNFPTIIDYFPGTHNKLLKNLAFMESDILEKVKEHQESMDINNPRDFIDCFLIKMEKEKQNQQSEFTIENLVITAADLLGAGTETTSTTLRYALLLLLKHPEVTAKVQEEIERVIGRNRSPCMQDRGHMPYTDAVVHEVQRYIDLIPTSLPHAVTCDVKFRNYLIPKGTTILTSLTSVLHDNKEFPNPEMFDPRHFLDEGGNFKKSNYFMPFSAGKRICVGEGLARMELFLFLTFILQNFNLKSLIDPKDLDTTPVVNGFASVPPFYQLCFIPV
In short: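 Human CYP2C19 (5nM) with Luciferin-H EGE at 10uM (its KM) in 50mM KPO4 was preincubated with compound for 10 min at 37C. NADPH regeneration started a 60 min 37C reaction. Luciferin was read by luminescence, normalized to 57uM ketoconazole.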

[8] = target: Cytochrome P450 2D6 (Homo sapiens) (UniProt P10635); experiment: qHTS Assay for Inhibitors and Substrates of Cytochrome P450 2D6 (AID 891); further: nearly all actives have a fitted effect of over 60% in size; further: potency means the concentration at half of the fitted maximal effect
Chain of Cytochrome P450 2D6 (Homo sapiens) (P10635 whole entry, looked up): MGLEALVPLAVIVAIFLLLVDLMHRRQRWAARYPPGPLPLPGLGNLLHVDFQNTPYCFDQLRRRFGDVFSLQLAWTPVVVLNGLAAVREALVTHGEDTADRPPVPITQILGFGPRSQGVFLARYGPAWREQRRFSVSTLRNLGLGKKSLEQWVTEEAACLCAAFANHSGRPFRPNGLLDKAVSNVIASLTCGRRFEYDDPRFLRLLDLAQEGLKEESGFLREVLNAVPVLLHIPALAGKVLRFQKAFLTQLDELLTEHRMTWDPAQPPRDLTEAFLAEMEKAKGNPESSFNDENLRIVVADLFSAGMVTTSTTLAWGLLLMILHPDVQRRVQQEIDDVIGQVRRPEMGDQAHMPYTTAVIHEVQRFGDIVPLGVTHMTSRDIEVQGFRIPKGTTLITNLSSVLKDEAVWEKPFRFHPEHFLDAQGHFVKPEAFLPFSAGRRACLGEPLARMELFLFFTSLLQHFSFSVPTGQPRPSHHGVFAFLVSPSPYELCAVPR
In short: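 Luminescent read-out of luciferin formed by 5 nM human CYP2D6 demethylating 30 uM Luciferin-ME EGE (Km level) over 60 min at room temperature after NADPH regeneration addition. Data normalized to full inhibition by 1.43 uM quinidine.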

Measured: Potency

C[C@@H](C(=O)NCc1cccc2ccccc12)[C@H]1C[C@]1(C)[C@H](NC(=O)OCc1ccccc1)c1ccccc1
active: [1] 25.1 µM | [4] 3.16 µM | [5] 0.398 µM | [7] 2.51 µM
inactive: [2] | [3] | [6]

COC(=O)[C@@]1(Cc2ccc(OC)cc2)[C@H]2c3cc(C(=O)N4CCCC4)n(CCc4c[nH]c5cc(F)ccc45)c3C[C@H]2CN1C(=O)c1ccccc1
active: [1] 39.8 µM | [4] 3.16 µM | [7] 3.98 µM
inactive: [2] | [3] | [6]

COC(=O)[C@@]1(Cc2ccc(F)cc2)[C@H]2c3cc(C(=O)N4CCCC4)n(CCc4c[nH]c5ccccc45)c3C[C@H]2CN1C(=O)c1ccccc1
active: [4] 2.51 µM
inactive: [1] | [2] | [3] | [6]

COC(=O)[C@@]1(Cc2ccc(OC)cc2)[C@H]2c3cc(C(=O)N4CCCC4)n(CCc4c[nH]c5ccc(O)cc45)c3C[C@H]2CN1C(=O)c1ccccc1
active: [4] 3.16 µM | [5] 1.58 µM
inactive: [1] | [2] | [3] | [6]

COC(=O)[C@@]1(Cc2ccc(F)cc2)[C@H]2c3cc(C(=O)N4CCCC4)n(Cc4ccc(OC(F)(F)F)cc4)c3C[C@H]2CN1C(=O)c1ccccc1
active: [4] 6.31 µM | [5] 2.51 µM
inactive: [1] | [2] | [3] | [6]

CC1=C(C(=O)OCc2ccccc2)C(c2ccc3ccccc3c2)NC(=O)N1CCCCCC(=O)O (stereo not given)
inactive: [2] | [3] | [6]
active: [1] 20 µM | [4] 7.94 µM

C[C@@H](C(=O)Cc1ccc2ccccc2c1)[C@@H]1C[C@@]1(C)[C@@H](NP(=O)(c1ccccc1)c1ccccc1)c1ccccc1
active: [1] 10 µM | [4] 3.16 µM
inactive: [2] | [3] | [6]

COC(=O)[C@@]1(Cc2ccccc2)[C@H]2c3cc(C(=O)N4CCCC4)n(Cc4ccc(OC)c(OC)c4)c3C[C@H]2CN1C(=O)c1ccccc1
inactive: [1] | [2] | [3] | [6]
active: [4] 1.26 µM | [5] 1.26 µM

COC(=O)[C@@H]1C[C@H]1[C@@H](NC(=O)Oc1ccc(F)cc1)c1ccccc1
inactive: [2] | [3] | [6]
active: [1] 3.16 µM | [4] 3.98 µM

COC(=O)[C@@]1(Cc2ccccc2)[C@H]2c3cc(C(=O)N4CCCC4)n(Cc4cc(F)cc5c4OCOC5)c3C[C@H]2CN1C(=O)c1ccccc1
inactive: [1] | [2] | [3] | [6]
active: [4] 0.316 µM | [5] 3.98 µM | [7] 0.251 µM

NCCC[C@@H](CC(=O)N[C@@H]1CCNC[C@H]1C(=O)N[C@H](CC(=O)N[C@@H](CCC(=O)O)CC(=O)O)Cc1ccccc1)NC(=O)C[C@H](CO)NC(=O)[C@@H]1CCCC[C@H]1N
inactive: [1] | [2] | [3] | [4] | [8] | [7]

CC1=C(\C=C/C(C)=C/C=C\C(C)=C\CO)C(C)(C)CCC1
inactive: [1] | [2] | [3] | [4] | [8]

CCCCCCN(C(=O)CCCCCN1C(=O)NC(c2ccc(-c3ccccc3)cc2)C(C(=O)OCc2ccccc2)=C1C)C(C(=O)NCCCC)c1ccc(OCC(=O)OC)c(C(=O)OC)c1 (stereo not given)
active: [1] 12.6 µM | [4] 0.158 µM
inactive: [2] | [3] | [8] | [7]

Nc1ccccc1C#Cc1ccccc1
inactive: [2] | [3] | [6]
active: [1] 0.501 µM | [4] 7.94 µM

COC(=O)N[C@H](c1ccccc1)[C@@]1(C)C[C@@H]1[C@@H](C)C(=O)Nc1ccc2ccccc2c1
inactive: [2] | [3] | [6]
active: [1] 12.6 µM | [4] 3.98 µM | [8] 0.0316 µM | [7] 3.16 µM

Cc1cc(C(=O)N[C@H](c2ccccc2)[C@@]2(C)C[C@@H]2[C@@H](C)C(=O)Nc2ccc3ccccc3c2)n(C)n1
active: [1] 20 µM | [4] 7.94 µM | [8] 0.0398 µM
inactive: [2] | [3] | [6]

C[C@@H](C(=O)Nc1ccc2ccccc2c1)[C@H]1C[C@]1(C)[C@H](NC(=O)c1cnccn1)c1ccccc1
active: [1] 25.1 µM | [4] 5.01 µM | [5] 0.631 µM
inactive: [2] | [3] | [6]

C[C@@H](C(=O)Nc1ccc2ccccc2c1)[C@H]1C[C@]1(C)[C@H](NC(=O)OCc1ccccc1)c1ccccc1
active: [1] 3.98 µM | [4] 1.58 µM
inactive: [2] | [3] | [6]

CCCC1(C(=O)OC)C=C2C(=C(c3ccccc3)C(=O)C2C)CN1 (stereo not given)
inactive: [2] | [3] | [6]
active: [1] 15.8 µM | [4] 5.01 µM | [7] 7.94 µM
